Test systems include SK-MEL-2 melanoma; EKVX NSCLC; SN12C renal; UO-31 renal; TK-10 renal; ACHN renal; CAKI-1 renal; A498 renal; CCRF-CEM leukemia; MOLT-4 leukemia.
What all share (assay): NCI-60 one-dose screen, 48 h (100 = growth as untreated, 0 = no growth, -100 = all killed)
Common to all, as to settings: 10 µM unless noted

Structures are written as SMILES. Compounds without any hit were thinned out: in the full panel of roughly 83,000, 20% have a hit.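 For each line, cells grew in 96-well plates with the test compound present at a single concentration for 48 hours.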 A number with no mark means an inactive call. The source made the active and inactive calls. The calls were made as follows: active = growth percent below 10; inactive = the rest.

From PubChem BioAssay (NCI) come the findings set out here.

`CCOC(=O)C/C(=N\Nc1cc(=O)[nH]c2ccc(OC)cc12)C(=O)OCC`: the growth was 117% with SK-MEL-2 melanoma; 100% in the test with EKVX NSCLC; 99.5% with SN12C renal; 78.1% in the test on UO-31 renal; 114% in the test on TK-10 renal; 98.8% in the test on ACHN renal. Besides, the growth in the test on CAKI-1 renal is 91.9%; with A498 renal, 106%; in the test on CCRF-CEM leukemia, -47.5% (active); in the test with MOLT-4 leukemia, 26.1%.

Consider `CN(C)c1ccc(CNCCO)cc1`, for which the growth with SK-MEL-2 melanoma is 65.8%; with EKVX NSCLC it was 103%; with SN12C renal, 99.9%; with UO-31 renal it was 91.5%; in the test on TK-10 renal, 82.9%; with ACHN renal it was 102%. Also, the growth with CAKI-1 renal was 101%; in the test on A498 renal, 111%; with CCRF-CEM leukemia it was 88.4%; in the test with MOLT-4 leukemia, 99%.

In the case of `O=C1/C(=C/c2c[nH]c(=O)[nH]c2=O)SC(=S)N1Cc1ccccc1`, the growth in the test on SK-MEL-2 melanoma is 103%; with EKVX NSCLC, 74.6%; with SN12C renal, 95.5%; in the test on UO-31 renal, 75.8%; in the test with TK-10 renal, 102%; with ACHN renal, 102%. Further, the growth was 93.6% with CAKI-1 renal, 99.9% in the test on A498 renal, 104% with CCRF-CEM leukemia and 103% with MOLT-4 leukemia.

Regarding `C=CCN=c1sc(-c2ccc3ccccc3c2)cn1NC(=O)c1cc2ccc1CCc1ccc(cc1)CC2`, the growth was 85.6% in the test on SK-MEL-2 melanoma; 58.2% in the test on EKVX NSCLC; 74.3% with SN12C renal; 42.3% in the test on UO-31 renal; 79.7% with TK-10 renal; 72.3% in the test on ACHN renal. Further, the growth in the test with CAKI-1 renal is 60.9%; with A498 renal, 62.7%; with CCRF-CEM leukemia, 41.2%; with MOLT-4 leukemia, 45.3%.

As to `CC(C)c1ccc2c(c1)CC[C@H]1[C@](C)(C(=O)OCC#CCN3CCCC3)CCC[C@]21C`, the growth in the test on SK-MEL-2 melanoma is 103%; in the test with EKVX NSCLC it was 74.8%; in the test on SN12C renal, 71.5%; with UO-31 renal it was 60.7%; in the test on TK-10 renal it was 98.6%; with ACHN renal it was 86.2%. For the same compound, the growth in the test on CAKI-1 renal is 94.5%; in the test with A498 renal, 105%; in the test on CCRF-CEM leukemia, 6.39% (active); in the test with MOLT-4 leukemia, 72.7%.

Regarding `CN1C(=O)/C(=C/c2ccc(C(=O)Nc3ncc(Cc4cccc(C(F)(F)F)c4)s3)cc2)SC1=S`, the growth is 56.7% in the test on SK-MEL-2 melanoma; 37.1% in the test on EKVX NSCLC; 73.4% with SN12C renal; 51.1% in the test on UO-31 renal; 47.5% with TK-10 renal; 32.4% in the test with ACHN renal. The growth is 22% in the test on CAKI-1 renal, 35.6% in the test with A498 renal, 7.85% (active) with CCRF-CEM leukemia and 46.8% in the test with MOLT-4 leukemia.

With `CCCCCCCCCCOC(=O)c1nn(C(C)=O)c2cc(C)c(C)cc12`, the growth in the test with SK-MEL-2 melanoma was 104%; with EKVX NSCLC, 91.6%; in the test with SN12C renal, 102%; in the test on UO-31 renal, 71.7%; in the test on TK-10 renal it was 104%; in the test on ACHN renal, 97.1%. The growth with CAKI-1 renal was 88.8%; in the test with A498 renal it was 79.1%; in the test with CCRF-CEM leukemia it was 92.2%; in the test with MOLT-4 leukemia, 82.7%.

`COc1cc(-c2ccc(-c3ccc(C(=N)N)cc3)s2)cc(OC)c1OC`: the growth with SK-MEL-2 melanoma is 83.9%; with EKVX NSCLC, 75.4%; in the test with SN12C renal, 71.4%; in the test on UO-31 renal it was 79.3%; in the test on TK-10 renal it was 113%; in the test with ACHN renal, 91.1%. Besides, the growth in the test on CAKI-1 renal was 63.4%; with A498 renal, 89.2%; in the test on CCRF-CEM leukemia, 26.9%; in the test with MOLT-4 leukemia, -2.06% (active).

`Fc1ccc2[nH]cc(-c3nc(-c4c[nH]c5c(Cl)nccc45)cs3)c2c1`: the growth is 73.4% in the test on SK-MEL-2 melanoma; 63.2% with EKVX NSCLC; 65.9% in the test on SN12C renal; 21.8% in the test on UO-31 renal; 33.8% with TK-10 renal; 17.7% with ACHN renal. Moreover, the growth with CAKI-1 renal was 49.2%; with A498 renal, 14%; in the test on CCRF-CEM leukemia, 28.5%; in the test with MOLT-4 leukemia it was 38.2%.

For `Nc1c(C(=O)Nc2cccc3ncccc23)sc2nc3c(cc12)CN(Cc1ccccc1)CC3`, the growth was 57.3% in the test with SK-MEL-2 melanoma; 76.4% in the test on EKVX NSCLC; 82.1% in the test with SN12C renal; 70.2% in the test with UO-31 renal; 89.4% with TK-10 renal; 88.6% in the test with ACHN renal. Also, the growth in the test with CAKI-1 renal is 74.1%; with A498 renal, 72.1%; with CCRF-CEM leukemia, 69.6%; in the test on MOLT-4 leukemia, 48.5%.

On to `Nc1cc(C(=O)O)cc(-n2c(O)c(C=C3N=c4ccccc4=N3)sc2=S)c1`, for which the growth is 101% in the test on SK-MEL-2 melanoma; 99.4% with EKVX NSCLC; 95.8% with SN12C renal; 69.5% in the test on UO-31 renal; 103% in the test on TK-10 renal; 99% with ACHN renal. Moreover, the growth with CAKI-1 renal was 86.8%; in the test on A498 renal, 102%; in the test with CCRF-CEM leukemia, 106%; with MOLT-4 leukemia, 103%.

On to `CCOc1ncc([N+](=O)[O-])c(OCC)n1`, for which the growth is 103% in the test on SK-MEL-2 melanoma; 122% in the test on EKVX NSCLC; 91.8% in the test on SN12C renal; 106% in the test on UO-31 renal; 115% in the test on TK-10 renal; 106% in the test with ACHN renal. For the same compound, the growth in the test on CAKI-1 renal was 116%; in the test on A498 renal, 111%; in the test on CCRF-CEM leukemia, 101%; in the test on MOLT-4 leukemia, 90.9%.

Regarding `Nc1ncnc2c1N=C(c1ccc(F)cc1)CC(c1cccc(Nc3ccnc4cc(Cl)ccc34)c1)N2` (stereo not given), the growth is 89.1% in the test with SK-MEL-2 melanoma; 64.9% in the test with EKVX NSCLC; 79.7% in the test with SN12C renal; 59.6% in the test with UO-31 renal; 105% in the test on TK-10 renal; 96.3% with ACHN renal. Besides, the growth in the test on CAKI-1 renal is 70.5%; in the test on A498 renal, 92.3%; with CCRF-CEM leukemia, 74.1%; in the test with MOLT-4 leukemia, 39.6%.
